Among the data in PubChem BioAssay (NCATS) are Potency and outcome values, retold here.

Records with an inconclusive call do not appear. A call without a number means that no potency is given here. Activity calls are given as the source filed them. The call rests on the fitted dose curve; in most records, active means well fitted curve in the direction sought with a large enough effect; inconclusive means small, poorly fitted or top-dose-only effect, or another doubt; inactive means no such curve, though single readings can be large; an effect the other way counts as inactive or inconclusive.

Assay [1] deals with Arylsulfatase A (Homo sapiens) (UniProt P15289). Nature of the assay: qHTS screen for enhancers of Arylsulfatase A (ASA1): LOPAC Validation Assay (AID 720538). Further: potency means the concentration at half of the fitted maximal effect. An outline of the steps: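 Cell-based enhancement test: residual ASA activity in SV40-transformed I179S patient fibroblasts is measured by pNCS turnover (0.5mM final, 14h, room temperature) following 48h compound incubation; higher fluorescence indicates activation.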
Chain of Arylsulfatase A (Homo sapiens) (P15289 whole entry, looked up): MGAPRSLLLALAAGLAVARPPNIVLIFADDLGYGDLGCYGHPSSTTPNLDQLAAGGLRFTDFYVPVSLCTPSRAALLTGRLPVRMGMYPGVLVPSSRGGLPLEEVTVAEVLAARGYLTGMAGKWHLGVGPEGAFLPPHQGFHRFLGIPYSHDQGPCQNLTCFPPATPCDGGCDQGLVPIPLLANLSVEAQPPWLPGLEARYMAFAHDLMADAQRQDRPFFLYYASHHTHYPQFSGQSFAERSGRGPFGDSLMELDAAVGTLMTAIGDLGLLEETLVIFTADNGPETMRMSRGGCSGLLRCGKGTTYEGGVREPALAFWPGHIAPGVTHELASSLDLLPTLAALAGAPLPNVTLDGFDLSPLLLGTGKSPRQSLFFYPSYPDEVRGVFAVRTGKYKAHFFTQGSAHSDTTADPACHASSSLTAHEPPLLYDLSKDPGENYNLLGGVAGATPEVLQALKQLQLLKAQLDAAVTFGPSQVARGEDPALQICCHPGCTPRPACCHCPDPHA

Assay [2] in a line: qHTS for compounds that reverse cellular toxicity of Amyloid beta (A-beta) peptide in yeast: LOPAC Validation Assay (AID 720559). The method in brief: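 Here, A-beta-toxic yeast grow with test compounds at 30 C for 48 hr before optical density at 600 nm is recorded; data are normalized against DMSO and the FeCl3-clioquinol control.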
Assay [3] can be described thus: qHTS for Activators of Parkin Expression: LOPAC Validation Assay (NLuc Reporter) (AID 720572). An outline of the steps:
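Parkin promoter-driven FLuc/NLuc neuronal reporter cells; 24 h plating, 7-pt dose response, 24 h at 37 C/5% CO2; FLuc then NanoLuc reagent, 10 min each, luminescence; DMSO/positive control normalized.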

With `C[N+](C)(C)CC#CCOC(=O)Nc1cccc(Cl)c1`, the Potency entry in assay [1] and in assay [3] was “inactive” each time. Further, the molecule was called inactive in assay [2].

For the molecule `NC(Cc1ccc(N(CCCl)CCCl)cc1)C(=O)O` (stereo not drawn), the Potency result in assay [1] and in assay [3] was “inactive” in each case. In assay [2], the call was inactive.

Take `CCCn1c(=O)c2[nH]c(C3CCCC3)nc2n(CCCOC(=O)c2ccc(S(=O)(=O)F)cc2)c1=O`: the Potency entry in assay [1] and in assay [3] was “inactive” in each case. In addition, the molecule was called inactive in assay [2].

For the molecule `C[N+]1(C)CCc2cc3c(cc2[C@H]1[C@@H]1OC(=O)c2c1ccc1c2OCO1)OCO3`, the Potency result in assay [1] and in assay [3] was “inactive” throughout. The molecule was called inactive in assay [2].

For `c1ccc2cc(CC3=NCCN3)ccc2c1`, the Potency result in assay [1] and in assay [3] was “inactive” each time. Besides, the result in assay [2] was inactive.

As to `NNC(=O)c1ccc(O)cc1`, the Potency entry in assay [1] and in assay [3] was “inactive” throughout. In assay [2], the outcome was inactive.

Consider `c1ccc2c(N3CCNCC3)cccc2c1`, for which the Potency entry in assay [1] and in assay [3] was “inactive” each time. The call in assay [2] was inactive.

On to `C[N+]1(C)CCN(c2ccccc2)CC1`, for which the Potency result in assay [1] and in assay [3] was “inactive” throughout. For the same molecule, the call in assay [2] was inactive.

Take `CC1(C(=O)O)C2CCC(O2)C1(C)C(=O)O` (stereo not drawn): the Potency entry in assay [1] and in assay [3] was “inactive” in each case. Besides, the molecule was classed as inactive in assay [2].

For the molecule `C=CCN1CCC23c4c5ccc(O)c4O[C@H]2C(=O)CC[C@@]3(O)C1C5` (stereo partly drawn), the Potency result in assay [1] and in assay [3] was “inactive” in each case. Further, in assay [2], the molecule was called inactive.

Regarding `COC(=O)N1CCN(C(=O)Cc2ccc(Cl)c(Cl)c2)C(CN2CCCC2)C1` (stereo not drawn), the Potency entry in assay [1] and in assay [3] was “inactive” throughout. The molecule was classed as inactive in assay [2].

For the molecule `CCCN(CCC)[C@@H]1CCc2cccc(O)c2C1`, the Potency entry in assay [1] and in assay [3] was “inactive” each time. Also, the molecule was called inactive in assay [2].

For `CN1C2CCC1CC(OC(c1ccccc1)c1ccccc1N)C2` (stereo not drawn), the Potency entry in assay [1] and in assay [3] was “inactive” throughout. Moreover, the molecule was classed as inactive in assay [2].

Consider `C[N+]1(C)CCOC(O)(c2ccc(-c3ccc(C4(O)C[N+](C)(C)CCO4)cc3)cc2)C1` (stereo not drawn), for which the Potency result in assay [1] and in assay [3] was “inactive” throughout. Moreover, in assay [2], the molecule was called inactive.

In the case of `CP(=O)(O)C1=CCNCC1`, the Potency result in assay [1] and in assay [3] was “inactive” throughout. For the same molecule, in assay [2], the call was inactive.

For the molecule `O=[N+]([O-])c1cc(O)c(O)c([N+](=O)[O-])c1`, the Potency in assay [1] was 19 µM (active). In addition, the molecule was called inactive in assay [2]. Further, in assay [3], the Potency result was “inactive”.
